{"source": "PubChem BioAssay (Tox21)", "note": "Records with an inconclusive call do not appear. Unmarked numbers belong to inactive results. Activity calls are given as the source filed them. Calls follow the shape of the dose curve; as a rule, active = well fitted inhibition curve with a large enough effect in the signal ratio in the repeat runs (not every such curve was filed as active); inconclusive = weak or mixed curves, or effect the other way; inactive = no such curve, though single readings can be large or run the other way; the % refers to the signal ratio. % is scaled to controls: 0 for no effect and ±100 for the full control effect."}
{"target": "Androgen receptor (Homo sapiens) (UniProt P10275)", "sequence (P10275 whole entry, looked up)": "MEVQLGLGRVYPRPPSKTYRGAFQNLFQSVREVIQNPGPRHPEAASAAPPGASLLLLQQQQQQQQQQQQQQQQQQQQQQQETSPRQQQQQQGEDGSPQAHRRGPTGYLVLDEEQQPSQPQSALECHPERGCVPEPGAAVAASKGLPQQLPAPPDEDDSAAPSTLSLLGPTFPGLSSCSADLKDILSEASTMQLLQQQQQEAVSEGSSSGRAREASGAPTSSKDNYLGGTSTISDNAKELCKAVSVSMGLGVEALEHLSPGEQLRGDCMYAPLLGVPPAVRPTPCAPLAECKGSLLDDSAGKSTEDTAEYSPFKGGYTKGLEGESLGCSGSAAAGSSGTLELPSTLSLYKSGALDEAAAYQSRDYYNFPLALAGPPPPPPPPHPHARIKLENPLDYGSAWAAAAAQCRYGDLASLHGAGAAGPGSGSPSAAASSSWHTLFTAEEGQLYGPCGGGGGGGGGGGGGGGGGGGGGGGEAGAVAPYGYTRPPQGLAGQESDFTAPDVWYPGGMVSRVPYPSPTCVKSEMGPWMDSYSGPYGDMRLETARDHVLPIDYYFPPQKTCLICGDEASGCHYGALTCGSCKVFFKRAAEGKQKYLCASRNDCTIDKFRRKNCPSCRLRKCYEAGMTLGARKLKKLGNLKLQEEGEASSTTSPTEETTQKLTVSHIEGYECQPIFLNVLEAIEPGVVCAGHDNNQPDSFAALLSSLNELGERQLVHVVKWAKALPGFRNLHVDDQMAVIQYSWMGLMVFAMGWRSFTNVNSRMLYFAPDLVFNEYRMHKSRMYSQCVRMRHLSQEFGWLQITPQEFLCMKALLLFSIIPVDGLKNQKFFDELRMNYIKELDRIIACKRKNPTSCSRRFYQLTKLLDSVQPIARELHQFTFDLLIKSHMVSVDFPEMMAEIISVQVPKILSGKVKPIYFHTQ", "assay": "qHTS assay to identify small molecule antagonists of the androgen receptor (AR) signaling pathway (AID 743035)", "details": "HEK293 AR-UAS-bla, R1881-stimulated, beta-lactamase FRET, 16 h; series mostly up to 58.5 µM", "text": "National Center for Advancing Translational Sciences [NCATS]\nNIH Chemical Genomics Center [NCGC]\nU.S. Environmental Protection Agency [EPA]\nNational Institutes of Environmental Health Sciences [NIEHS]\nNational Toxicology Program [NTP]\nU.S. Food and Drug Administration [FDA]\nAndrogen receptor (AR), a nuclear hormone receptor, plays a critical role in AR-dependent prostate cancer and other androgen related diseases. Endocrine disrupting chemicals (EDCs) and their interactions with steroid hormone receptors like AR may cause disruption of normal endocrine function as well as interfere with metabolic homeostasis, reproduction, developmental and behavioral functions. To identify the compounds that inhibit AR signaling, GeneBLAzer AR-UAS-bla-GripTite cell line (Invitrogen, Carlsbad, CA, USA) containing a beta-lactamase reporter gene under control of an Upstream Activator Sequence (UAS) stably integrated into HEK293 cells was used to screen the Tox21 10K compound library.\nTox21 Assay Protocol Summary:\nAR-bla cells were dispensed at 2,000 cells/5 uL of assay medium per well into black wall/clear-bottom 1536-well plates using a Multidrop Combi (ThermoFisher Scientific, Waltham, MA) dispenser. After the assay plates were incubated at a 37C and 5% CO2 for 4 hr, 23 nL of compounds dissolved in DMSO, positive controls or DMSO only was transferred to the assay plate by a Pintool station (Kalypsys, San Diego, CA), followed by addition of 1 uL of agonist (R1881) in culture medium using a Bioraptr Flying Reagent Dispenser (FRD) workstation (Beckman Coulter, Indianapolis, IN, USA). The plates were incubated at a 37C and 5% CO2 for 16 h. After 1 uL of LiveBLAzerTM B/G FRET substrate was added using a Bioraptr FRD, the plates were incubated at room temperature for 2 h and fluorescence intensity was measured by an Envision plate reader (PerkinElmer, Shelton, CT)."}
{"smiles": "C/C(Cl)=C/CCl", "outcome": "inactive"}
{"smiles": "CCc1ncc(C)[nH]1", "outcome": "inactive"}
{"smiles": "Nc1cc(S(=O)(=O)O)ccc1O", "outcome": "inactive"}
{"smiles": "CC(C)(C)NCC(O)COc1cccc2c1CCC(=O)N2", "note": "(stereo not drawn)", "outcome": "inactive"}
{"smiles": "C=CCN1CCc2nc(N)sc2CC1", "outcome": "inactive"}
{"smiles": "C/C(=N\\O)c1ccc(OCC(=O)N2CCCCC2)cc1", "outcome": "inactive"}
{"smiles": "O=C1c2ccccc2C(=O)N1CO", "outcome": "inactive"}
{"smiles": "O=C[C@@H](O)[C@H](O)[C@H](O)CO", "outcome": "inactive"}
{"smiles": "CCOC(=O)[C@H](CCc1ccccc1)N[C@H]1CS[C@H](c2cccs2)CN(CC(=O)O)C1=O", "outcome": "inactive"}
{"smiles": "COc1cc(OC)cc(OC)c1", "outcome": "inactive"}
{"smiles": "C[C@@H](CN1CC(=O)NC(=O)C1)N1CC(=O)NC(=O)C1", "outcome": "inactive"}
{"smiles": "CN(C)c1cc(NC(=O)CNC(C)(C)C)c(O)c2c1C[C@H]1C[C@H]3[C@H](N(C)C)C(=O)C(C(N)=O)=C(O)[C@@]3(O)C(=O)C1=C2O", "outcome": "inactive"}
{"smiles": "COC(C)(C)CC(C)=O", "outcome": "inactive"}
{"smiles": "Cc1ccc(N)nc1", "outcome": "inactive"}
{"smiles": "CC(O)C(CO)C(C)O", "note": "(stereo not drawn)", "outcome": "inactive"}
{"smiles": "CC12CCCC=C1C(=O)OC2=O", "note": "(stereo not drawn)", "outcome": "inactive"}
{"smiles": "N[C@H]1C(O)O[C@H](CO)[C@@H](O)[C@@H]1O", "note": "(stereo partly drawn)", "outcome": "inactive"}
{"smiles": "CCCCCCCCCCCCCCCCN(C)C", "activity change, negative = inhibition": "-9.68% [at 7.04 µM]"}
{"smiles": "CC(=O)OC1CCC(C(C)(C)C)CC1", "note": "(stereo not drawn)", "outcome": "inactive"}
{"smiles": "CCCC(=O)C(CC)Sc1ccoc1C", "note": "(stereo not drawn)", "outcome": "inactive"}
{"smiles": "NNC(=O)OCc1ccccc1", "outcome": "inactive"}
{"smiles": "CC(C)CC(O)Cc1ccccc1", "note": "(stereo not drawn)", "outcome": "inactive"}
{"smiles": "Cc1ccc2cccnc2c1", "outcome": "inactive"}
{"smiles": "CCCCCCCCC1CO1", "note": "(stereo not drawn)", "outcome": "inactive"}
{"smiles": "N#Cc1ccccc1C#N", "outcome": "inactive"}
{"smiles": "C=C(C)C(=O)OCCCC", "outcome": "inactive"}
{"smiles": "Cc1ccc(O)c(C(=O)c2ccccc2)c1", "outcome": "inactive"}
{"smiles": "CC1(C)C(=O)C(C)(C)C1=O", "outcome": "inactive"}
